Screen size: about 53,000 sequences; about 3,700 (7%) were called active. Only a selection was taken, and actives are over-represented in it overall. A number with no mark means an inactive call.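 The calls were made as follows: active = gene knockdowns whose robust z-score for IL-1 alpha signal is at least 2 or at most -2, so actives lie on both sides; inactive = the rest.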

A short description of the assay: Components of the Cytosolic LPS Sensing Pathway: Gene Identification via Genome-wide siRNA Screen.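 Also: robust z of the log signal after scaling to non-targeting control siRNA wells of the plate.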 As to conditions: RAW264.7 macrophages, IL-1a HTRF, actives lie on both sides, screened at 100 nM (by protocol), cells primed 5 h with Pam3CSK4 first. The gist of the method:
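Knockdown: 100 nM siRNA, 48h, RAW264.7. Stimulation: Pam3CSK4 5 h, then LipidA via TransIT-TKO 24 h. Output: supernatant IL-1a HTRF, negative-control-normalized, log robust z-score; viability by CellTiter-Glo.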
A general note: TR-FRET usually uses a lanthanide donor and a delayed reading to cut background.
CCUGAUCUAAUCCUAAAUGTT against Pgr: the z-score is -0.171.
As for GGCUAAGAAUGAGACUGGUTT against Abcg4, the figure is -0.0869; as for GGGUGAUAGCAAGACACAGTT against Olfr720, 1.06; as for GGAGCCAAGUGUGAUUACATT against Pias3, 6.29 (active).
With GCACCUCAAAAGAAUUCAUTT against Septin10, the z-score is 1.42.
The result for GCUUUUUGACUACGUAGCCTT against Hkdc1 reads 0.0141; that for GGCGGUCUUUAAGAUGCUCTT against Ubl7, 2.12 (active); that for GAAGAGGGCACCUAGUUUCTT against Cox7b, 0.249.
Take GGAGGUUUUCAUGGUUAUCTT against Nrgn: the z-score is 0.0293.
The result for GCUGAGAAUCGUUUAAAUGTT against Ugt2a3 reads 0.00662; that for GGAUCAUGCAAACCAAAGCTT against 4930522H14Rik, 0.193.
The result for GGAUCUCCCUCUAAAUAUUTT against Hsp90aa1 reads -0.138.
Turning to CCAAUCACCAGAGACUAACTT against Slain1, the z-score is 2.81 (active).
As for GGGACAGUUUUCGGACUUCTT against S1pr4, the figure is -0.362; as for GGGUUUCCUUAUGAGAAAGTT against Mien1, -0.606.
The result for CCAGAAACGAUGCAUUCAUTT against Olfr124 reads 2 (active); that for GCAUAGCAGGAAGGCCUUGTT against Htr6, 0.183; that for CGUUCUCUUGAAAUAAGCCTT against Pogk, -0.147.
As for GCUCUAGGAAUCCAAAUAUTT against 9930014A18Rik, the figure is 0.8.
GCAAAGUCCAGUGAACAACTT against Gtse1: the z-score is -1.15.
CCACCAUCGGUUGUUAGUUTT against Actg1: the z-score is 1.81.
For CCCAUACUAAAAUUGUUGATT against Adam29, the z-score is 0.253.
As for GGAACUCCAGCUUUUGGUCTT against Sox13, the figure is 2.51 (active); as for GGAAGUUUCUGGAAACACATT against Mbd3, -0.487.
As for GGUUUUAUGCAUUAGCUCCTT against Lipf, the figure is 0.502.
The result for GGAGUACAUGGUGAUGUUGTT against Prss43 reads -2.6 (active); that for GUUGAACAAUCUUGUCCUGTT against Rps25, 0.518; that for ACCCUUUUGUUUACACUCUTT against Olfr763, -0.76.
Consider CCGAGAACCUUAAACUCCCTT against Sowahc, for which the z-score was 0.161.
As for GCCCGAUAUUAUAACGGUGTT against Eomes, the figure is 2.97 (active); as for GCUCCAGCUCUGCUUUAAGTT against 4931440P22Rik, 1.28.
The result for GCAUCAUUUUAACACUUCUTT against Tubd1 reads -0.0435; that for GCUAGUUUAAGAGACUUUGTT against Nfatc2ip, 0.234.
As for GGACAACGUGCUCAUUAGUTT against Zfp709, the figure is 0.0713.
With GGACUGGUCAGAGAUGGAUTT against Pced1a, the z-score is 5.33 (active).
As for GGCAUGGCUGGCAAAAACATT against Ppp1r15a, the figure is -1.85.
As for “GCACAAAUAAAGAUAAGAGTT against Uox”, the figure is -0.178; as for CGGUUCUGGGAAUUCUUUGTT against Olfr624, -2.11 (active).
As for “GGAGAAAGUGAUUGACAUATT against Lpin2”, the figure is -0.0579.
Regarding GCCUGACUUUAAUGAAGAATT against Slf2, the z-score is -1.77.
On to GCCUAUUGUAAAUACAGGUTT against Bdnf, for which the z-score is 0.6.
The result for GGAGUAAAUUGAGAAACCATT against Acsm5 reads -0.149; that for GGAAAUCGAUUCUCAUGAUTT against St6gal2, 0.00146.
In the case of GCCCUAAUCUAUGGGACAUTT against Tmem179, the z-score was 3.06 (active).
As for GGGAAGGACUGUAAGAAAATT against Dipk1a, the figure is -0.252; as for GCACAGUACCAUAACGGCUTT against Nampt, -2.06 (active); as for GGCUAUCUGCUUAUGCUGGTT against Ptch2, -0.314.
As for UUUGCAUGUACAGAAUGCUTT against Olfr312, the figure is 1.54; as for GGUUACAUAUCAGUUGAAATT against Slc35a3, 0.032.
The result for GGCUCAGGCAUUGUAACCATT against Dnm3 reads -0.177; that for GCACUAGCAGGAUUCAUUGTT against Gabrb2, -1.25.
For the sequence CCUGAUGUUAUUCCUUUUATT against Klhl20, the z-score is -0.524.
The result for “CGUCCAGUAUACGCUGGUUTT against Cdc45” reads 5.41 (active); that for GGCUCUGUUCUCCACAUUGTT against Phf5a, -1.6.
On to CCUUUAAAAGUACCAACCCTT against B9d1, for which the z-score was 0.679.
As for GCUUAAUUUCAUUUCAAGGTT against B3gnt5, the figure is 0.496; as for GGUUUGUCAGGUUCUAAAATT against Atf1, 2.34 (active).
The result for GGAUAGAAAACAGUAUCUGTT against Fggy reads 1.07.
With GCUUAUGAGAUGAGUGAAUTT against Ccdc43, the z-score is -0.209.
As for GGAACCUAGAGAAAAAGAATT against Iyd, the figure is -1.18.
The result for GGGAAUGUCUGAAAGUCCCTT against Klhdc10 reads 0.66; that for CCCUCAACUUUCAGAUCAGTT against Naa10, 2.81 (active).
As for GGGUUCUCAAGGUUGCAUUTT against Frs3, the figure is 1.15; as for GGAGAUGGCCGACUUCUAUTT against Coa8, 0.934.
Take CGAUGCUGUGGAACUGCACTT against Ptgfrn: the z-score is 0.417.
The result for GGCUGUAAAACUCUGGUUUTT against Vmn1r195 reads 2.82 (active); that for GCUCUUUCUAGCCCUUCCCTT against Spry3, -0.915.
GGGUCAUGUUUUUAAGAAGTT against Frrs1: the z-score was -1.28.
As for GGAAAGGUCAAGAGAAUUUTT against Strn3, the figure is -1.16.

(Values after PubChem BioAssay AID1508600 (Functional Genomics Laboratory (NCATS/FGL), 2020).)
